Results from PubChem BioAssay (NCATS).
Values joined by “and” are separate entries in the source; they are usually repeats but may differ in a detail not shown here. Equal entries are not always repeated. Records with an inconclusive call do not appear. Active and inactive are the calls of the source. Unless noted, calls come from the whole dose curve; as a rule, active = well fitted curve in the direction sought with a large enough effect; inconclusive = small, poorly fitted or top-dose-only effect, or another doubt; inactive = no such curve, though single readings can be large; an effect the other way counts as inactive or inconclusive.

How the values were obtained:
[1] = biological target: Thyroid hormone receptor beta (Homo sapiens) (UniProt P10828); assay: qHTS assay for small molecule agonists of thyroid hormone receptor beta signaling (AID 588545; calls by dose curve)
How it was run: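 In this cell-based screen, titrated compounds act on HEK 293 cells held in medium with 2% charcoal/dextran FBS, NEAA and pyruvate for 18 hrs at 37 C. Responses are expressed relative to T3 (10 nM) as 100% and basal DMSO as 0%.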

[2] = qHTS assay for small molecule antagonists of retinoid X receptor alpha signaling (AID 588546; active = well fitted inhibition curve with a large enough effect in the signal ratio, with a control signal flat, not every such curve was filed as active; the % refers to the signal ratio;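 note: cells stimulated with 9-cis-retinoic acid as agonist; % is set by controls: 0 for no effect and ±100 for the full control effect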); settings: HEK293T RXRa-UAS-bla, beta-lactamase ratio, antagonist mode; measured here: W530 green channel, cytotoxicity proxy
How it was run: (§1)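 Beta-lactamase reporter inhibition, read as CCF4 fluorescence ratio (ex 405, em 460/530 nm) after 2 h at RT. HEK293T UAS-bla cells, 2500/well, were stimulated with 9-cis-RA at 500 or 100 nM final alongside test compound for 18 h at 37 C.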

[3] = biological target: Retinoic acid receptor RXR-alpha (Homo sapiens) (UniProt P19793); assay: as above; settings: HEK293T RXRa-UAS-bla, beta-lactamase ratio, antagonist mode
How it was run: as §1

[4] = biological target: Thyroid hormone receptor beta (Homo sapiens) (UniProt P10828); assay: qHTS assay for small molecule antagonists of thyroid hormone receptor beta signaling (AID 588547; active = well fitted inhibition curve with a large enough effect in the signal ratio, with a control signal flat, not every such curve was filed as active; the % refers to the signal ratio;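 note: cells stimulated with 0.4 nM T3 agonist during compound exposure; series mostly up to about 77 µM; % is set by controls: 0 for no effect and ±100 for the full control effect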); settings: TR-UAS-bla HEK293, beta-lactamase ratio, antagonist mode, 18 h
How it was run: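 TR-UAS-bla GripTite HEK293 cells in 2% charcoal/dextran FBS medium; compounds 0.59 nM to 92 uM with T3 at 0.4nM final, 18 h at 37 C. Beta-lactamase read by CCF4 fluorescence (460/530 nm); Hill fits gave IC50 and efficacy.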

[5] = biological target: Luciferin 4-monooxygenase (Photinus pyralis) (UniProt P08659); assay: Biochemical firefly luciferase enzyme assay for NPC (AID 624030);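 note: purified P. pyralis luciferase at 10 nM with luciferin and ATP substrate; series mostly up to about 59 µM; 0% = DMSO and -100% = full luciferase inhibition by PTC124 control; nearly all actives have a fitted effect of over 70% in size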
How it was run: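 Purified P. pyralis luciferase at 10 nM in 50 mM Tris Acetate (final), luminescence read within 5 minutes of enzyme addition to compounds. Activity normalised to PTC124 versus DMSO; concentration-response curves classed by r2, magnitude and activity.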

[6] = S16 Schwann cell PMP22 intronic element firefly luciferase assay (AID 624032);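 note: series mostly up to about 58 µM; plate controls were DMSO for no effect and PTC124 positive control mean for full effect; nearly all actives have a fitted effect of over 30% in size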
How it was run: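 Rat S16 Schwann cells stably carrying firefly luciferase driven by a PMP22 intronic element, in 10% FBS, treated 24 h at 37 C. ONE-Glo luminescence normalized to PTC124 control and DMSO (0%); curves classed by r2, magnitude and activity.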

[7] = S16 Schwann cell PMP22 intronic element beta-lactamase assay (AID 624044; calls by dose curve;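 note: 0% = DMSO and -100% = potassium clavulanate positive control; nearly all actives have a fitted effect of over 15% in size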)
How it was run: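 Beta-lactamase reporter under a PMP22 intronic regulatory element in stable S16 rat Schwann cells; 24 h compound exposure. 460 nm blue signal normalized between DMSO (0%) and potassium clavulanate, with 535 nm FRET tracking viability; curves classed by r2 and response.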

[8] = qHTS assay for small molecule activators of the p53 signaling pathway (AID 651743; active = well fitted activation curve with a large enough effect in the signal ratio, not every such curve was filed as active; the % refers to the signal ratio; note: series mostly up to about 92 µM; % of control where 0% means no effect); settings: HCT-116 p53RE-bla, beta-lactamase FRET ratio, 16 h; stronger effect = higher value
How it was run: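 Reporter: beta-lactamase driven by p53 response elements, stably integrated in HCT-116 cells. Cells seeded at 4,000/well, 5 h preincubation, compound (DMSO) 16 h at 37 C; B/G FRET substrate 2 h RT; fluorescence intensity read.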

[9] = qHTS assay for small molecule activators of the nuclear factor-kappa B (NF-kB) signaling pathway (AID 651749; active = well fitted activation curve with a large enough effect in the signal ratio; the % refers to the signal ratio; note: series mostly up to about 77 µM; % of control where 0% means no effect); settings: NF-kB-bla ME-180 cells, beta-lactamase FRET ratio, 16 h; stronger effect = higher value
How it was run: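 NF-kB-bla ME-180 cells, 2,000/well; 23 nL compound or DMSO pinned; 16 hr, 37C/5% CO2; beta-lactamase FRET read-out.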

[10] = qHTS assay for small molecule disruptors of the mitochondrial membrane potential - 1 hr assay (AID 651754; calls by dose curve; note: % is set by controls: 0 for no effect and ±100 for the full control effect; nearly all actives have a fitted effect of over 35% in size)
How it was run: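 In this qHTS format, a 1 hr compound treatment of HepG2 cells precedes Mito-MPS staining, and membrane potential is judged from aggregate (red) against monomer (green) fluorescence intensity.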

[11] = qHTS assay for small molecule disruptors of the mitochondrial membrane potential - 5 hr assay (AID 651755; calls by dose curve; note: % is set by controls: 0 for no effect and ±100 for the full control effect; nearly all actives have a fitted effect of over 40% in size)
How it was run: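 Read-out: ratiometric Mito-MPS fluorescence, green monomer (ex 490/em 535) vs red mitochondrial aggregate (ex 540/em 590). HepG2 cells treated 5 hr at 37C before 30 min dye loading.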

[12] = biological target: Tumor necrosis factor (Homo sapiens) (UniProt P01375); assay: qHTS assay to identify small molecules that stimulate Tumor Necrosis Factor-alpha (TNF-alpha) secretion (AID 651757; active = well fitted curve in the direction sought with a large enough effect in the signal ratio; the % refers to the signal ratio; note: 0% is about no effect)
How it was run: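 Using 3000 THP-1 cells per well, compounds and controls were applied for 17 hrs at 37 C. Detection followed with two labeled anti-TNF-alpha antibodies (cryptate donor, XL665 acceptor) for 3 hr at room temperature, measured by TR-FRET.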

[13] = qHTS assay for environmental chemicals that activate the Aryl hydrocarbon Receptor (AhR) signaling pathway (AID 651777); settings: 1A2-DRE human hepatoma cells, luciferase, 24 h; stronger effect = higher value; note: % of control where 0% means no effect; nearly all actives have a fitted effect of over 15% in size
How it was run: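 1A2-DRE human hepatoma reporter line; 1,200 cells/well; cmpd or DMSO 24 h, 37 C/5% CO2; One-Glo 30 min RT; luciferase lum.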

[14] = biological target: Peroxisome proliferator-activated receptor alpha (Homo sapiens) (UniProt Q07869); assay: qHTS assay for small molecule agonists of the peroxisome proliferator-activated receptor alpha (PPARalpha) signaling pathway (AID 651778); settings: PathHunter PPARalpha complementation, chemiluminescence, 6 h; stronger effect = higher value; note: % of control where 0% means no effect
How it was run: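 Enzyme-fragment complementation assay in which ligand-bound PPARalpha translocates and forms an active enzyme that generates chemiluminescence. Cells were plated overnight, exposed to compound for 6 hr at 37 C, and then given detection reagent for 60 min at room temperature.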

[15] = qHTS assay for small molecule agonists of the antioxidant response element (ARE) signaling pathway measured by Nrf2-dependant transcriptional activity (AID 720636; active = well fitted curve in the direction sought with a large enough effect in the repeat runs; an effect the other way counts as inactive or inconclusive;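 note: HepG2 cells with an ARE-driven luciferase reporter; % of control where 0% means no effect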)
How it was run: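 Cells: ARE-luc HepG2 with Nrf2-responsive luciferase. Medium contained 1% dialyzed FBS. Compound exposure lasted 16 hr at 37 C and 5% CO2, followed by ONE-Glo luciferase detection.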

[16] = biological target: Voltage-gated inwardly rectifying potassium channel KCNH2 (Homo sapiens) (UniProt Q12809); assay: qHTS Assay for Small Molecule Inhibitors of the Human hERG Channel Activity (AID 588834);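 note: top concentration of the series differs between compounds; % is set by controls: 0 for no effect and ±100 for the full control effect; lower thallium flux fluorescence means stronger hERG block; nearly all actives have a fitted effect of over 50% in size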
How it was run: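 hERG block measured as reduced thallium-dye (FluxOR) fluorescence after stimulation buffer addition, read over 2 min. Cells were hERG-BacMam-transduced U2OS exposed to compound ~10 min […]; concentration-response fitted with Hill equation for AC50.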

[17] = qHTS assay for small molecule agonists of the antioxidant response element (ARE) signaling pathway (AID 651741; active = well fitted activation curve with a large enough effect in the signal ratio; the % refers to the signal ratio; note: % of control where 0% means no effect)
How it was run: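 HepG2 ARE-bla reporter cells, 2,000/well; 5 h settle at 37 C/5% CO2; compound pin transfer (23 nL, DMSO); 16 h at 37 C; LiveBLAzer B/G FRET substrate, 2 h RT; fluorescence intensity read.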

[18] = S16 Schwann cell viability assay (CellTiter-Glo assay) (AID 624031);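 note: cellular ATP luminescence as a viability measure; series mostly up to about 58 µM; plate controls were DMSO-treated cells for no effect and cell-free wells for full effect; nearly all actives have a fitted effect of over 70% in size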
How it was run: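 Luminescent ATP read-out (CellTiter-Glo) after 24 h compound exposure of native S16 rat Schwann cells at 37 °C. Signals were normalized between cell-free wells and DMSO-treated cells, set as 0% activity.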

Chain of Retinoic acid receptor RXR-alpha (Homo sapiens) (P19793 whole entry, looked up): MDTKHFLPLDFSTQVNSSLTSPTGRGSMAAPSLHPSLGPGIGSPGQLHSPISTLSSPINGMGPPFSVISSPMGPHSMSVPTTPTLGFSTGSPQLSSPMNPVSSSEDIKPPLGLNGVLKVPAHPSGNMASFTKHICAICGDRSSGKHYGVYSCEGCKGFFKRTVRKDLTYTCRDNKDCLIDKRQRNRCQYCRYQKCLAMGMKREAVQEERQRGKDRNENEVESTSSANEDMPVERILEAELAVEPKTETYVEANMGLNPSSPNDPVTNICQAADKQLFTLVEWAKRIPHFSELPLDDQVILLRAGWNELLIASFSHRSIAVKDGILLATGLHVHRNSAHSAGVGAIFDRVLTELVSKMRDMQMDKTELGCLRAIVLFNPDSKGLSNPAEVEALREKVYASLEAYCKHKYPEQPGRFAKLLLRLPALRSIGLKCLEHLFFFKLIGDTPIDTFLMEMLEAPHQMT
Chain of Luciferin 4-monooxygenase (Photinus pyralis) (P08659 whole entry, looked up): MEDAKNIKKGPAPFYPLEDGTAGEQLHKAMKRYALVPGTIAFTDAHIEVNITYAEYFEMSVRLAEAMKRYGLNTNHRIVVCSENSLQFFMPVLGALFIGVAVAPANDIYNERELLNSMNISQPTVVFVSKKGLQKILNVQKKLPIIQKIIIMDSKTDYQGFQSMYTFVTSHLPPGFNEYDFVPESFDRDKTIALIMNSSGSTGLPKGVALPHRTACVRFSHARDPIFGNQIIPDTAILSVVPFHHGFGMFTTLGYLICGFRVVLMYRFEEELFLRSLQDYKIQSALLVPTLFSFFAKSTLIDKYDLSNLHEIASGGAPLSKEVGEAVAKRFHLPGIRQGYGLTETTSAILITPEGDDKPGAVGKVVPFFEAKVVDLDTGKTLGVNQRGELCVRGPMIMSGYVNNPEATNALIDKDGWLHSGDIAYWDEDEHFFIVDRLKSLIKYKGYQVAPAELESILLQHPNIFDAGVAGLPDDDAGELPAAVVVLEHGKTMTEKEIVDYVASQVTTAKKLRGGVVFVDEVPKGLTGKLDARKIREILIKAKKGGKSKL
Chain of Thyroid hormone receptor beta (Homo sapiens) (P10828 whole entry, looked up): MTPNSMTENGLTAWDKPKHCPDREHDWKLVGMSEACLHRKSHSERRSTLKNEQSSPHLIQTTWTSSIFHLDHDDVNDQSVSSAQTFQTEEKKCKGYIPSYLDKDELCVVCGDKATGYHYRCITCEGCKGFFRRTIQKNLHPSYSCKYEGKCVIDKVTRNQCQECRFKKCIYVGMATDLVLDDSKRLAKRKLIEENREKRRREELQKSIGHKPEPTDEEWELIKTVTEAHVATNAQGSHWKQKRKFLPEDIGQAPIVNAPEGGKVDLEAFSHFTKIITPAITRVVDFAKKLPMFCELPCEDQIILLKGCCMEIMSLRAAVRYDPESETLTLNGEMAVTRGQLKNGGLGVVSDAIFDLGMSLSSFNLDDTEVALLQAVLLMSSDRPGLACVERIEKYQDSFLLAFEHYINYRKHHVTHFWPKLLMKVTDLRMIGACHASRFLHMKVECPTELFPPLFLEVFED
Chain of Voltage-gated inwardly rectifying potassium channel KCNH2 (Homo sapiens) (Q12809 whole entry, looked up): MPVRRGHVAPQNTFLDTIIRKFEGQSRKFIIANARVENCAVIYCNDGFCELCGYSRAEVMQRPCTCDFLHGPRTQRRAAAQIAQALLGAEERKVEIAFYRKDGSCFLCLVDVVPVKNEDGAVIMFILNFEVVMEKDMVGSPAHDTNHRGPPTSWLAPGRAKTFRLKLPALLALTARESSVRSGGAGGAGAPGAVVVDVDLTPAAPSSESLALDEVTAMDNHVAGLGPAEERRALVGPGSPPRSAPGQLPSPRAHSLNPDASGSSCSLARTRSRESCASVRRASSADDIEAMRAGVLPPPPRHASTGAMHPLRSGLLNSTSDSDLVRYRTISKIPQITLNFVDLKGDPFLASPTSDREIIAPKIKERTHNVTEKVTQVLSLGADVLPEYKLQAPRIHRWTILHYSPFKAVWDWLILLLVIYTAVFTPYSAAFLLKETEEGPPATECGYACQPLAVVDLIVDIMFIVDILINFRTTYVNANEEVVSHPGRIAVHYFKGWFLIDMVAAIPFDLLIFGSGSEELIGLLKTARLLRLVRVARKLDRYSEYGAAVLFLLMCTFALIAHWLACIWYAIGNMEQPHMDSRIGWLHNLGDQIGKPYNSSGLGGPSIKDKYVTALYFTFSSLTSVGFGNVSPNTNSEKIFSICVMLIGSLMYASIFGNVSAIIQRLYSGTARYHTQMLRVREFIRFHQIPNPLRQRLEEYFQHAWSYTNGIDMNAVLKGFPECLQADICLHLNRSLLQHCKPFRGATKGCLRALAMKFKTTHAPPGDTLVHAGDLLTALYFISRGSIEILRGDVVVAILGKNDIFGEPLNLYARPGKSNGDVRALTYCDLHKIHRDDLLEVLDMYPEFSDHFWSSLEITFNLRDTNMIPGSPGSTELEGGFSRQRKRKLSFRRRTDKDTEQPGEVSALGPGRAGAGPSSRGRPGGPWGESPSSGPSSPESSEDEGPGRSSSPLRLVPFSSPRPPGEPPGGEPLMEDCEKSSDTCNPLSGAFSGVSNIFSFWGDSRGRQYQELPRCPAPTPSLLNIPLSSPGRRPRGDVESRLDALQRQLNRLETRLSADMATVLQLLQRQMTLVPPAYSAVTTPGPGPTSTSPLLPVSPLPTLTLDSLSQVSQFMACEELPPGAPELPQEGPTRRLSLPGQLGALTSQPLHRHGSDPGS
Chain of Tumor necrosis factor (Homo sapiens) (P01375 whole entry, looked up): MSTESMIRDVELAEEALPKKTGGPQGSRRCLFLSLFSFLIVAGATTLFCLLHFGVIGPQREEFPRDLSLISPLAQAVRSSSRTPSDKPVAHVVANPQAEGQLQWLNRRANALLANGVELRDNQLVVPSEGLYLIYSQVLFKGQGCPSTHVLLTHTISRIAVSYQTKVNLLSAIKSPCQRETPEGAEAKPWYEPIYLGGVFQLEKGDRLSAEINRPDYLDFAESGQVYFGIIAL
Chain of Peroxisome proliferator-activated receptor alpha (Homo sapiens) (Q07869 whole entry, looked up, the tested form may be a part): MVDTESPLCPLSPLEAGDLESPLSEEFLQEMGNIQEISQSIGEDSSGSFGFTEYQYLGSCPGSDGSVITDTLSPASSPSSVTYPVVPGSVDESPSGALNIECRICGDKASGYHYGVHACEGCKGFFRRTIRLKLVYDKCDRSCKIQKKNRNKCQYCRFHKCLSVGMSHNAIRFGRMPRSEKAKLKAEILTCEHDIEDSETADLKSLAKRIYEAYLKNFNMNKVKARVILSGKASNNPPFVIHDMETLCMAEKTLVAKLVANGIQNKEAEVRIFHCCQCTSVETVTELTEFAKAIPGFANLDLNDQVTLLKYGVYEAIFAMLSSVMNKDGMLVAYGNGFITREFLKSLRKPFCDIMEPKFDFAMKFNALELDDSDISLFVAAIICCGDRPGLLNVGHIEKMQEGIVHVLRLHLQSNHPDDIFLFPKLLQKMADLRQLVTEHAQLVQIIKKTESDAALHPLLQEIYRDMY

CC(=O)NS(=O)(=O)c1ccc(N)cc1
inactive: outcome [1] | max response [3] 16.1% | activity change % (negative = inhibition) [4] -0.298% | Potency [5] | Potency [6] | outcome [7] | activation [8] -3.02% | activation [9] -0.656% | Potency [10] | Potency [11] | outcome [12] | activation [13] -0.967% | max response [14] -6.08% | outcome [15]
-14.4%: max response [2]

Cc1cc(C)nc(NS(=O)(=O)c2ccc(N)cc2)n1
inactive: outcome [1] | max response [3] -0.622% and -18.2% | activity change % (negative = inhibition) [4] -2.95% and 11.9% | Potency [16] | Potency [5] | Potency [6] | Potency [17] | activation [8] -3.59% and 3.14% | outcome [12] | activation [13] -1.73% and 0.131% | max response [14] -5.72% and -2.38% | outcome [15]
1.53% and -6.64%: max response [2]

O=C(O)/C=C/c1ccc(Cn2ccnc2)cc1
inactive: Potency [16]

CC(=O)Nc1cccc(O)c1
-5.06%: max response [2]
inactive: outcome [1] | max response [3] 5.72% | activity change % (negative = inhibition) [4] 8.82% | Potency [16] | Potency [5] | outcome [18] | Potency [6] | Potency [17] | activation [8] -0.0293% | activation [9] 0.693% | outcome [12] | activation [13] 2.7% | max response [14] -0.0766% | outcome [15]

C/C(=C(\CCO)SS/C(CCO)=C(\C)N(C=O)Cc1cnc(C)nc1N)N(C=O)Cc1cnc(C)nc1N
inactive: Potency [16]

Cc1ccc(C(C)C)c(O)c1
-9.5%: max response [2]
inactive: outcome [1] | max response [3] -24.5% | activity change % (negative = inhibition) [4] -7.05% | Potency [16] | Potency [5] | outcome [18] | Potency [6] | Potency [17] | activation [8] -1.75% | activation [9] -1.79% | activation [13] 0.149% | max response [14] -0.976% | outcome [15]

COc1ccc(O)cc1
inactive: outcome [1] | max response [3] -8.57% | Potency [16] | Potency [5] | outcome [18] | Potency [6] | Potency [17] | activation [8] 1.27% | activation [9] 0.533% | outcome [12] | activation [13] 0.2% | max response [14] -1.68% | outcome [15]
-9.24%: max response [2]

COc1ccccc1OCC(O)CO (configuration not stated)
inactive: Potency [16]

COc1ccccc1OC(=O)Oc1ccccc1OC
inactive: Potency [16] | Potency [5] | outcome [18] | Potency [6]

O=C(CN1CCNCC1)NC1CCCCC1
inactive: Potency [16] | Potency [5] | outcome [18] | Potency [6] | outcome [7]

Cc1c(C)c2c(c(C)c1OC(=O)c1cccnc1)CC[C@@](C)(CCC[C@H](C)CCC[C@H](C)CCCC(C)C)O2
inactive: Potency [16] | Potency [5] | outcome [18] | Potency [6]

Nc1c2c(nc3c1CCC3)CCCC2
inactive: Potency [16] | Potency [5] | outcome [18] | Potency [6]

CC(=O)Oc1cccc(C)c1
inactive: Potency [16] | Potency [5] | outcome [18] | Potency [6]

Cc1cc(NC(=O)C2=C(O)c3ccccc3S(=O)(=O)N2C)no1
inactive: Potency [16] | Potency [5] | outcome [18] | Potency [6]

Nc1ccncc1N
inactive: Potency [16] | Potency [5] | outcome [18] | Potency [6]

O=C(O)c1ccc[n+]([O-])c1
inactive: Potency [16] | Potency [5] | outcome [18] | Potency [6]

Nc1ncnc(Nc2ccccc2)n1
inactive: Potency [16] | Potency [5] | outcome [18] | Potency [6]

CN1C(C)(C)CCCC1(C)C
inactive: Potency [16] | Potency [5] | outcome [18] | Potency [6]

NC(=O)c1ccc([N+](=O)[O-])cc1Cl
inactive: Potency [16] | Potency [5] | outcome [18] | Potency [6] | outcome [7]

Cc1c(I)c(=O)n(-c2ccccc2)n1C
inactive: Potency [16] | Potency [5] | outcome [18] | Potency [6]

CCOC(N)=O
inactive: Potency [16] | Potency [5] | outcome [18] | Potency [6]

Cc1[nH]c(C)c(Cl)c(=O)c1Cl
inactive: Potency [16] | Potency [5] | outcome [18] | Potency [6]

CC(C)C[C@@H](N)C(=O)O
inactive: Potency [16] | Potency [5] | outcome [18] | Potency [6] | outcome [7]

COC(=O)c1ccccc1C(=O)c1ccc(OCCN2CCCCC2)cc1
inactive: Potency [16] | Potency [5] | outcome [18] | Potency [6]

CN1CCN(C(=O)C2CCCCC2)CC1
inactive: Potency [16] | Potency [5] | outcome [18] | Potency [6]

Cc1onc(-c2ccccc2)c1-c1ccc(S(N)(=O)=O)cc1
inactive: Potency [16] | Potency [5] | outcome [18] | Potency [6]

Cc1ccc(S(=O)(=O)NC(=O)NC2CCCCCCC2)cc1
inactive: Potency [16] | Potency [5] | outcome [18] | Potency [6] | outcome [7]

CCOC(=O)c1cccnc1
inactive: Potency [16] | Potency [5] | outcome [18] | Potency [6] | outcome [7]

O=C(O)CCCc1ccccc1
inactive: Potency [16] | Potency [5] | outcome [18] | Potency [6]

O=C1CC[C@@H](C(=O)O)N1
inactive: Potency [16] | Potency [5] | outcome [18] | Potency [6]
